Experimental data as given in PubChem BioAssay (NCATS).
Where “and” joins values, the source holds several entries; their conditions need not be identical. Equal entries are not always repeated. Records with an inconclusive call do not appear. Entries that show only a call come without a potency. Calls of active or inactive are those of the source. Unless noted, the call rests on the fitted dose curve; in most records, active means well fitted curve in the direction sought with a large enough effect; inconclusive means small, poorly fitted or top-dose-only effect, or another doubt; inactive means no such curve, though single readings can be large; an effect the other way counts as inactive or inconclusive.

Columns and labels:
[1] = Cell Viability - Jurkat (AID 426;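 active means dose-dependent loss of cell ATP signal giving a full or clear fitted curve, ranked by lower potency value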; further: potency means the concentration at half of the fitted maximal effect); conditions: qHTS
Summary of the method: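 qHTS, 1536-well; Jurkat E6-1, 5000 cells/well, complete medium; cpd 40 hr, 37 °C; CellTiter-Glo 20 min RT; luminescence. AC50 by Hill fit.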

[2] = Cell Viability - HepG2 (AID 433; calls by dose curve;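 further: potency means the concentration at half of the fitted maximal effect; potency for ATP loss meaning cytotoxicity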); conditions: qHTS
Summary of the method: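 ATP luminescence (CellTiter-Glo) after 40 h compound exposure, 37 °C, HepG2, 1500 cells/well, complete medium. Normalized: DMSO = basal, 100 uM tamoxifen = 100% inhibition. AC50 via standard Hill equation.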

[3] = Cell Viability - NIH 3T3 (AID 541); conditions: NIH 3T3 cell viability, qHTS; activity change, negative = cytotoxicity: at 92.2 µM (top of the series); further: nearly all actives have a fitted effect of over 25% in size; further: potency means the concentration at half of the fitted maximal effect
Summary of the method: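 Luminescent ATP signal (CellTiter-Glo) served as the viability read-out after NIH 3T3 cells were exposed to compounds over a concentration range for 40 hr at 37 °C. Hill-equation modelling of concentration-response data gave AC50.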

[4] = Cell Viability - H-4-II-E (AID 543); conditions: H-4-II-E rat hepatoma viability; series mostly up to 92.2 µM; further: nearly all actives have a fitted effect of over 35% in size; further: potency means the concentration at half of the fitted maximal effect
Summary of the method: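 Luminescent ATP signal (CellTiter-Glo) served as the viability read-out, with cytotoxicity seen as a concentration-dependent ATP drop. Cells were treated for 40 hours in complete medium. AC50 values derive from Hill-equation modelling.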

[5] = Cell Viability - LYMP2-024 (AID 988); conditions: LYMP2-024 lymphoblastoid cell viability; series mostly up to 92.2 µM; further: nearly all actives have a fitted effect of over 60% in size
Summary of the method: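 Steps: seed 2500 cells/well, 5 hr 37 C; add compound, 24 hr 37 C; add CellTiter-Glo, 30 min room temperature; read luminescence. AC50 derived by Hill modelling of concentration-dependent ATP loss.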

[6] = target: Estrogen receptor (Homo sapiens) (UniProt P03372); experiment: qHTS assay for small molecule antagonists of estrogen receptor alpha signaling (AID 588513; active means well fitted curve in the direction sought with a large enough effect in the signal ratio, with a control signal flat, not every such curve was filed as active; the % refers to the signal ratio); conditions: ER-alpha-UAS-bla HEK293, beta-lactamase ratio, antagonist mode; series mostly up to 76.9 µM
Estrogen receptor (Homo sapiens), sequence (P03372 whole entry, looked up): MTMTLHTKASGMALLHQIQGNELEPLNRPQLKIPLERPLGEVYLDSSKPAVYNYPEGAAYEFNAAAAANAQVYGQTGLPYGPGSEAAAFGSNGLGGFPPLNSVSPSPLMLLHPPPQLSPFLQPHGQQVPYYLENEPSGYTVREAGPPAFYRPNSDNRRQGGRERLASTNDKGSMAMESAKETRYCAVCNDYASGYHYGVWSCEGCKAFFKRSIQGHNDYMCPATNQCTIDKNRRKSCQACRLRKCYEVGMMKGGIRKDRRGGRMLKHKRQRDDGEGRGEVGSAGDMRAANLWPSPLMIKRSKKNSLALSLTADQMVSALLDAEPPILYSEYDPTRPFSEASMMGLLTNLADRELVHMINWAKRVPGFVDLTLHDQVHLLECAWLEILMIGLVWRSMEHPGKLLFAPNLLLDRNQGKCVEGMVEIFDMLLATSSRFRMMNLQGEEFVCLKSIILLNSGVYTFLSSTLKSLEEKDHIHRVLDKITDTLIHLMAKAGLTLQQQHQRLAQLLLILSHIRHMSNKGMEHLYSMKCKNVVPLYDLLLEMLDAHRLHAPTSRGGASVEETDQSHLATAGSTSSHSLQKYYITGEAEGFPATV
Summary of the method: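 Beta-lactamase reporter, antagonist mode, HEK 293 GripTite cells; 0.5nM E2 stimulus, 18 h, 37 C; CCF4 dye 2 h RT; fluorescence. IC50 and efficacy from Hill fits, normalized to E2 and DMSO.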

[7] = target: Estrogen receptor (Homo sapiens) (UniProt P03372); experiment: qHTS assay for small molecule agonists of estrogen receptor alpha signaling (AID 588514; calls by dose curve; further: nearly all actives have a fitted effect of over 70% in size); conditions: ER-alpha-UAS-bla HEK293, beta-lactamase ratio, 18 h; series mostly up to 76.8 µM
Summary of the method: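 Cells were plated at 5000/well, incubated 4 hrs at 37 C, dosed with compound titration series, incubated 18 hrs at 37 C, loaded with CCF4 dye for 2 hrs at RT, then fluorescence was read.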

[8] = target: Glucocorticoid receptor (Homo sapiens) (UniProt P04150); experiment: qHTS assay for small molecule antagonists of glucocorticoid receptor signaling (AID 588533; active means well fitted inhibition curve with a large enough effect in the signal ratio, with a control signal flat, not every such curve was filed as active; the % refers to the signal ratio;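 further: cells stimulated with 2 nM dexamethasone as agonist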); conditions: HeLa MMTV-bla, GRE beta-lactamase ratio, antagonist mode, 18 h; series mostly up to 76.8 µM
Glucocorticoid receptor (Homo sapiens), sequence (P04150 whole entry, looked up): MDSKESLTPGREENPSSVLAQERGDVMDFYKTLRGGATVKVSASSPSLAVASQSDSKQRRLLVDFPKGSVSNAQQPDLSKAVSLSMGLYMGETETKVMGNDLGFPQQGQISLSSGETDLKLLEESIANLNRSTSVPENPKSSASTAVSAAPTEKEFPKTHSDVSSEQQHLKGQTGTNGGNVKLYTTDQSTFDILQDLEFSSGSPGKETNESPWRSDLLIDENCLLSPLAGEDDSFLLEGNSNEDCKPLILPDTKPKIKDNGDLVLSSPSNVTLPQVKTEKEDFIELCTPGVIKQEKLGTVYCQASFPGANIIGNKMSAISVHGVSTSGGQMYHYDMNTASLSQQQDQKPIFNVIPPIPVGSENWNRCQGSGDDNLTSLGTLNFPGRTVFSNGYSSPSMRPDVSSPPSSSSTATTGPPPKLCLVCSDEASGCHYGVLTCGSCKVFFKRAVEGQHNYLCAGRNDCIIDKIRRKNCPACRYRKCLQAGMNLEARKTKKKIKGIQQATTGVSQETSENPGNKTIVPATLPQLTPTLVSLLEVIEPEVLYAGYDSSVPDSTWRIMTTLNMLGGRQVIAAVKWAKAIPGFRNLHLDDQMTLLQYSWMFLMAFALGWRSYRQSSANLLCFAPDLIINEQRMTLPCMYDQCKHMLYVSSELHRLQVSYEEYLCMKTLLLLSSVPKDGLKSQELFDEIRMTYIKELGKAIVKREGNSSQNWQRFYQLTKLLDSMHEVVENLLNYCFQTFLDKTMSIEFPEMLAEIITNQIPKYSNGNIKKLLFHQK
Summary of the method: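 Antagonist-mode qHTS: compound titrations added to GRE-bla HeLa cells, then dexamethasone 2 nM final; 18 h, 37 C. CCF4 FRET fluorescence normalized to dexamethasone and DMSO; IC50 from Hill fit.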

[9] = qHTS assay for small molecule antagonists of peroxisome proliferator-activated receptor delta signaling (AID 588535; active means well fitted inhibition curve with a large enough effect in the signal ratio, with a control signal flat, not every such curve was filed as active; the % refers to the signal ratio;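 on max response: cells co-treated with a PPAR-delta agonist as stimulator during compound exposure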); conditions: HEK293T PPARd-UAS-bla, beta-lactamase FRET ratio, 18 h; 460 nm channel
Summary of the method: (§1)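 HEK293T PPAR-delta-UAS-bla cells, 4000/well, 2% charcoal/dextran FBS; 5 h 37 C; cpd titration; 18 h 37 C; CCF4 2 h RT; FI 460/530 nm; Hill fit → IC50, efficacy.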

[10] = target: Peroxisome proliferator-activated receptor delta (Homo sapiens) (UniProt Q03181); experiment: as above; conditions: HEK293T PPARd-UAS-bla, beta-lactamase FRET ratio, 18 h; series mostly up to 76.7 µM
Peroxisome proliferator-activated receptor delta (Homo sapiens), sequence (Q03181 whole entry, looked up): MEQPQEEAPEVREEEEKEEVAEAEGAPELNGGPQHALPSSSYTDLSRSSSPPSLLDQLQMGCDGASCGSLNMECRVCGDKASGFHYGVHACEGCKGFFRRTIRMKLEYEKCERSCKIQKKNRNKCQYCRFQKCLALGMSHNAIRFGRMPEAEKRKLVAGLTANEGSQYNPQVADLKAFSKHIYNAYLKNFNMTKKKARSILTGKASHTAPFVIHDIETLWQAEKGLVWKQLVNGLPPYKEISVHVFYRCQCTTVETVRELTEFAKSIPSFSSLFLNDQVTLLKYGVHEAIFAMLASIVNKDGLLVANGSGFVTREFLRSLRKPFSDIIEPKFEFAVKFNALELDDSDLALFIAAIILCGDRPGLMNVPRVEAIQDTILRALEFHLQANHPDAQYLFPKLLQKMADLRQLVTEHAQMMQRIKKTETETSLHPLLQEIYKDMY
Summary of the method: as §1

[11] = target: Vitamin D3 receptor (Homo sapiens) (UniProt P11473); experiment: qHTS assay for small molecule agonists of vitamin D receptor signaling (AID 588543; calls by dose curve); conditions: HEK293T VDR-UAS-bla, beta-lactamase ratio, 16 h; series mostly up to 76.8 µM
Vitamin D3 receptor (Homo sapiens), sequence (P11473 whole entry, looked up): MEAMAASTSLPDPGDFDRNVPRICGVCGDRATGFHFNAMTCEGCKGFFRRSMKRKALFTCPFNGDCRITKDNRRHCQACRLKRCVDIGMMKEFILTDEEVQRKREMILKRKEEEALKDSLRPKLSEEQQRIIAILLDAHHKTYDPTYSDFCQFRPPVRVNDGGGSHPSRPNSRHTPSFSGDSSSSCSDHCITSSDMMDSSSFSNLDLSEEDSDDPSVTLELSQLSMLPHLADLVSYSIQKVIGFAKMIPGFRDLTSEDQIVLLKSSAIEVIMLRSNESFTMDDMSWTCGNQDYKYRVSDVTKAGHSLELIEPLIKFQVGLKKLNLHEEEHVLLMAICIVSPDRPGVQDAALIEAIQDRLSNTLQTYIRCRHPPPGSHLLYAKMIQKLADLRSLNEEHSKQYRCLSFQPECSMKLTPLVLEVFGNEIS
Summary of the method: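 β-lactamase reporter, VDR-UAS-bla HEK293T, agonist mode. Cells plated 5 h at 37 °C, compound titration 16 h at 37 °C, CCF4 dye 2 h RT, ratio 460/530 nm. Hill fit → EC50, efficacy vs 50 nM 1α,25-(OH)2D3.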

[12] = qHTS assay for small molecule activators of the p53 signaling pathway (AID 651743; active means well fitted activation curve with a large enough effect in the signal ratio, not every such curve was filed as active; the % refers to the signal ratio; further: potency means the concentration at half of the fitted maximal effect); conditions: HCT-116 p53RE-bla, beta-lactamase FRET ratio, 16 h; activation: stronger effect = higher value
Summary of the method: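 Read-out is fluorescence intensity from the LiveBLAzer B/G FRET substrate, added for 2 hours at room temperature after HCT-116 p53RE-bla cells had been incubated with compounds for 16 hours at 37 C.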

[13] = qHTS assay for small molecule agonists of the antioxidant response element (ARE) signaling pathway measured by Nrf2-dependant transcriptional activity (AID 720636; active means well fitted curve in the direction sought with a large enough effect in the repeat runs; an effect the other way counts as inactive or inconclusive); conditions: ARE-luc HepG2, Nrf2 luciferase reporter, 16 h; series mostly up to 92.4 µM
Summary of the method: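 ARE-luc HepG2 cells carrying an Nrf2-responsive luciferase reporter, in medium with 1% dialyzed FBS, exposed to compound for 16 hr at 37 C, 5% CO2. Luminescence read 30 min after ONE-Glo addition.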

[14] = Cell Viability - LYMP2-022 (AID 987); conditions: LYMP2-022 lymphoblastoid cell viability; series mostly up to 92.2 µM; further: nearly all actives have a fitted effect of over 55% in size
Summary of the method: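 qHTS: human lymphoblastoid cells 2500/well; 5 hr 37 C; cpd added; 24 hr 37 C; CellTiter-Glo, 30 min RT; luminescence. AC50 via Hill fit; tetraoctylammonium bromide positive ctrl.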

[15] = target: Thyroid hormone receptor beta (Homo sapiens) (UniProt P10828); experiment: qHTS assay for small molecule agonists of thyroid hormone receptor beta signaling (AID 588545; calls by dose curve); conditions: TR-UAS-bla GripTite HEK 293, beta-lactamase ratio, agonist mode, 18 h; series mostly up to 76.7 µM
Thyroid hormone receptor beta (Homo sapiens), sequence (P10828 whole entry, looked up): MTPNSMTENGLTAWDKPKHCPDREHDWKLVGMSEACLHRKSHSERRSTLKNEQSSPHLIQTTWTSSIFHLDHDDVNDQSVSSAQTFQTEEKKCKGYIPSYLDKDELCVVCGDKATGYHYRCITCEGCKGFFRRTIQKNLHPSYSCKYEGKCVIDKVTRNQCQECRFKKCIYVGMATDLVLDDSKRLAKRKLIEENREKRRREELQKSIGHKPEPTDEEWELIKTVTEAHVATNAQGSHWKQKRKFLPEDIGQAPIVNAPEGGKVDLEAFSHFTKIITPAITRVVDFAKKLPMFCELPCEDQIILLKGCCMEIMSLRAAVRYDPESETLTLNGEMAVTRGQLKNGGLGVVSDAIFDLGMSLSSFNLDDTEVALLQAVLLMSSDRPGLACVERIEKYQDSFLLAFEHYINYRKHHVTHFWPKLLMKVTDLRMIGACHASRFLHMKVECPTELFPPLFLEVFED
Summary of the method: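 Cells (2500/well) were seeded, incubated 4 hrs at 37 C, dosed with a compound series, incubated 18 hrs, loaded with CCF4 dye for 2 hrs at RT, then read for fluorescence. Data were scaled between DMSO (0%) and 10 nM T3 (100%).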

[16] = Cell Viability - MRC5 (AID 434; calls by dose curve;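 further: potency means the concentration at half of the fitted maximal effect; potency reflects cytotoxicity seen as loss of intracellular ATP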); conditions: MRC5 lung fibroblast viability, qHTS
Summary of the method: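 qHTS cytotoxicity in human lung fibroblast MRC5 cells; 40 hr treatment, 37 °C; cellular ATP by luciferase luminescence; DMSO = 0%, 100 uM tamoxifen = 100% inhibition; Hill-fit AC50.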

[17] = target: Peroxisome proliferator-activated receptor gamma (Homo sapiens) (UniProt P37231); experiment: qHTS assay for small molecule agonists of peroxisome proliferator-activated receptor gamma signaling (AID 588536; active means well fitted curve in the direction sought with a large enough effect in the signal ratio, with a control signal flat, not every such curve was filed as active; the % refers to the signal ratio); conditions: HEK293 PPARg-UAS-bla, beta-lactamase ratio, 16 h, percent of rosiglitazone response, DMSO as zero; series mostly up to 76.7 µM
Peroxisome proliferator-activated receptor gamma (Homo sapiens), sequence (P37231 whole entry, looked up): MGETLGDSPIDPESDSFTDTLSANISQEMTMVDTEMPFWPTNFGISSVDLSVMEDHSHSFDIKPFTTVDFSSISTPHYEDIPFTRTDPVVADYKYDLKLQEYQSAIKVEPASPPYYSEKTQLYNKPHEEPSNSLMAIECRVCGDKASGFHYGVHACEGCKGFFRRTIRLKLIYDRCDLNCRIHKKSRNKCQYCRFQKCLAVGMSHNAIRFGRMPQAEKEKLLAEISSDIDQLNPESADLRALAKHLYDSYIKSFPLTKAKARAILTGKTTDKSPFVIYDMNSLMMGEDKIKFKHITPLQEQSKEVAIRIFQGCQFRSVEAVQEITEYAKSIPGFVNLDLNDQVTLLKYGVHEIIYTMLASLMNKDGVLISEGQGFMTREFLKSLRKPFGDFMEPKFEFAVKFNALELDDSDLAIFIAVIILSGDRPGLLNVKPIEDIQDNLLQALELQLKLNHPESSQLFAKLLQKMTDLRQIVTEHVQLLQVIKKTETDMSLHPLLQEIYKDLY
Summary of the method: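 HEK293 UAS-bla reporter line, 1% charcoal/dextran FBS; titration, 16 h, 37 C; CCF4 loading 2 h RT; fluorescence 460/530 nm. Normalized to rosiglitazone 2 uM = 100%, DMSO = 0%.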

[18] = qHTS assay for environmental chemicals that activate the Aryl hydrocarbon Receptor (AhR) signaling pathway (AID 651777); conditions: 1A2-DRE human hepatoma cells, luciferase, 24 h; activation: stronger effect = higher value; further: nearly all actives have a fitted effect of over 15% in size
Summary of the method: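 Human hepatoma 1A2-DRE cells stably carrying a DRE/CYP1A2 promoter–luciferase reporter, 1,200 cells/well, exposed to compound 24 hr at 37 C. Luciferase read by One-Glo luminescence after 30 min at room temperature; increased signal marks AhR activation.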

[19] = target: Bile acid receptor (Homo sapiens) (UniProt Q96RI1); experiment: qHTS assay for small molecule agonists of farnesoid X receptor signaling (AID 588527; calls by dose curve); conditions: HEK293T FXR-UAS-bla, beta-lactamase ratio, 16 h; stronger effect = higher value
Bile acid receptor (Homo sapiens), sequence (Q96RI1 whole entry, looked up): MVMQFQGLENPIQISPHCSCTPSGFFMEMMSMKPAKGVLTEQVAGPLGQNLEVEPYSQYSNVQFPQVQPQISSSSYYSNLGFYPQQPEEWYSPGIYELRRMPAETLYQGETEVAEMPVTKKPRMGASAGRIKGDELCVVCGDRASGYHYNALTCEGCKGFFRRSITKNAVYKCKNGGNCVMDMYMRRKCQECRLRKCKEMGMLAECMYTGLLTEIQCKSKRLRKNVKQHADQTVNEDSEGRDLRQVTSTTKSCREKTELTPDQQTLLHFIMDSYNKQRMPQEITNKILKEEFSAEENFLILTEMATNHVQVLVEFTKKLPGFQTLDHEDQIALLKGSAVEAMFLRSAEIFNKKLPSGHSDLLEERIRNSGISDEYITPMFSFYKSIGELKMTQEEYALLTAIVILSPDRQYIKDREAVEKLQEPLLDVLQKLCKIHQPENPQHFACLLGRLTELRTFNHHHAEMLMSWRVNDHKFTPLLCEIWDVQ
Summary of the method: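 Quantitative HTS used FXR-UAS-bla HEK293T cells with 16 h compound incubation at 37 C. EC50 values came from concentration-response curves normalized to chenodeoxycholic acid.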

[20] = target: Glucocorticoid receptor (Homo sapiens) (UniProt P04150); experiment: qHTS assay for small molecule agonists of glucocorticoid receptor signaling (AID 588532; active means well fitted curve in the direction sought with a large enough effect in the signal ratio, with a control signal flat; the % refers to the signal ratio); conditions: HeLa MMTV-bla, beta-lactamase ratio, agonist, 18 h; stronger effect = higher value; percent of dexamethasone control, DMSO zero
Summary of the method: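 Using MMTV-bla HeLa cells in medium with 1% stripped FBS and 25 mM HEPES, compounds were titrated and incubated overnight-length (18 h). Beta-lactamase cleavage of CCF4 was quantified by dual-emission fluorescence.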

With Nn1cnnc1 the Potency [1] was > 92 µM (inactive), the Potency [2] was > 92 µM (inactive) and the Potency [3] was “inactive”. The Potency [4] was “inactive”, the Potency [5] was “inactive” and the Potency [6] was “inactive”. The Potency [7] was “inactive”, the outcome [8] was “inactive” and the max response [9] was -17.8%. The outcome [10] was “inactive”, the outcome [11] was “inactive” and the activation [12] was 0.253% (inactive). The Potency [13] was “inactive”.
In the case of CC(=O)[O-].CC(=O)[O-].CC(=O)[O-].[Cr+3], the Potency [1] is reported as > 92 µM (inactive), the Potency [2] is reported as > 92 µM (inactive) and the Potency [4] is reported as “inactive”. The Potency [14] was “inactive”, the Potency [5] was “inactive” and the Potency [15] was “inactive”. For the same molecule, the Potency [13] was “inactive”.
For CC(Cl)(Cl)Cl, the Potency [1] was > 92 µM (inactive), the Potency [16] was > 92 µM (inactive) and the Potency [3] was “inactive”. The Potency [4] was “inactive”, the Potency [14] was “inactive” and the Potency [5] was “inactive”. For the same molecule, the max response [9] was -34.9% and 9.34%, the outcome [10] was “inactive” and the outcome [17] was “inactive”. The Potency [15] was “inactive”, the activation [12] was -0.56% (inactive) and -3.67% (inactive) and the activation [18] was -0.393% (inactive) and 0.414% (inactive). For the same molecule, the Potency [13] was “inactive”.
With O=C(O)c1cccc(Cl)c1 the Potency [1] was > 92 µM (inactive), the Potency [2] was > 92 µM (inactive) and the Potency [4] was “inactive”. For the same molecule, the Potency [14] was “inactive”, the Potency [5] was “inactive” and the Potency [6] was “inactive”. The Potency [7] was “inactive”, the activation [19] was 2.01% (inactive) and the max response [9] was 30.4%. The outcome [10] was “inactive”, the outcome [17] was “inactive” and the Potency [15] was “inactive”. The activation [18] was 0.728% (inactive) and the Potency [13] was “inactive”.
For ClCCCCl, the Potency [1] was > 92 µM (inactive), the Potency [2] was > 92 µM (inactive) and the Potency [3] was “inactive”. The Potency [4] was “inactive”, the Potency [14] was “inactive” and the Potency [5] was “inactive”. For the same molecule, the activation [19] was 1.98% (inactive), the max response [9] was 23.7% and the outcome [10] was “inactive”. The outcome [17] was “inactive”, the activation [12] was -3.64% (inactive) and the activation [18] was -1.95% (inactive).
In the case of CCCCNC(=O)n1c(NC(=O)OC)nc2ccccc21, the Potency [1] is reported as 3.28 µM (active), the Potency [2] is reported as > 92 µM (inactive) and the Potency [3] is reported as 5.01 µM (active). The Potency [4] was 5.01 µM (active), the Potency [6] was “inactive” and the Potency [7] was “inactive”. For the same molecule, the activation [19] was -3.82% (inactive) and -0.311% (inactive), the activation [20] was -10.9% (inactive) and the outcome [17] was “inactive”. For the same molecule, the outcome [11] was “inactive”, the Potency [15] was “inactive” and the Potency [12] was 14.1 µM (active). For the same molecule, the activation [18] was 8.93% (inactive) and 9.96% (inactive).
In the case of N#CCBr, the Potency [1] is reported as > 92 µM (inactive), the Potency [2] is reported as > 92 µM (inactive) and the Potency [3] is reported as 10 µM (active). For the same molecule, the Potency [4] was “inactive”, the Potency [14] was “inactive” and the Potency [5] was “inactive”. The Potency [6] was “inactive”, the activation [19] was -0.961% (inactive) and the activation [20] was -5.38% (inactive). For the same molecule, the Potency [15] was “inactive”, the activation [18] was 13.7% (inactive) and the Potency [13] was “inactive”.
In the case of C=CCO, the Potency [1] is reported as > 92 µM (inactive), the Potency [2] is reported as > 92 µM (inactive) and the Potency [3] is reported as “inactive”. The Potency [4] was “inactive”, the Potency [14] was “inactive” and the Potency [5] was “inactive”. The activation [20] was 3.6% (inactive), the outcome [8] was “inactive” and the max response [9] was 11.9%. The outcome [10] was “inactive” and the Potency [13] was “inactive”.
For CCBr, the Potency [1] was > 92 µM (inactive), the Potency [16] was > 92 µM (inactive) and the Potency [4] was “inactive”. The Potency [14] was “inactive”, the Potency [5] was “inactive” and the Potency [6] was “inactive”. The Potency [7] was “inactive”, the activation [20] was 4.52% (inactive) and the outcome [8] was “inactive”. The max response [9] was 13.3%, the outcome [10] was “inactive” and the outcome [11] was “inactive”. The Potency [15] was “inactive” and the activation [12] was 1.32% (inactive).
